Screening results as filed in PubChem.
This excerpt belongs to a sample that is enriched for hits.
USP2a inhib: blocks human ubiquitin-specific protease USP2a; O75604; USP2a enzymatic assay, qHTS inhibition; 0.1% of 60,000 active; Potency, µM (titrated, usually from 38.3 µM), for the others: top-dose activity change, negative = inhibition, most hits filed as inhibitors; also: potency is read from the fitted curve at half-maximal effect; nearly all actives have a fitted effect of over 60% in size
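Inhibition is measured in a cell-free coupled assay with 20 nM USP2 core, 20 nM Ub-PLA2 and 20 uM NBD C6-HPC, 2.5 h incubation. Activity normalized to NEM control.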
GFP derepression: epigenetic modulators derepressing GFP locus in mouse cells | mouse C127i GFP locus derepression, cytometry, 30 h | Potency, µM (top dose mostly 46.1 µM), for the others: at the highest dose GFP derepression (activation) | 0.09% of 68,000 active | AID 597; also: % of control where 0% means no effect
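Derepression screen: silenced CMV-GFP reporter in murine C127i cells, 30 h compound incubation at 37 C, washed cells imaged by laser-scanning cytometer to enumerate GFP-expressing objects of 20 to 120 um.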
UbGFP stabilizer: ubiquitin-GFP accumulation via proteasome inhibition. Ubiquitin-GFP reporter cells, proteasome inhibition, GFP fluorescence; response scale: untreated = 0%, 10 µM MG-132 = 100%. Potency, µM (doses to about 45.9 µM), for inactives: at the top dose activation (GFP accumulation), actives largely listed as activators. 67,000 tested, under 10 active; active = well fitted activation curve with a large enough effect, not every such curve was filed as active; inconclusive = small, poorly fitted or top-dose-only effect, or another doubt; inactive = no such curve, though single readings can be large or run the other way; also: potency is read from the fitted curve at half-maximal effect
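U2OS cells stably expressing ubiquitin(G76V)-GFP, seeded overnight in 0.5% FBS medium, were exposed to compounds (qHTS, 46 uM to 2.9 nM) for 4 hr at 37 °C. GFP-positive cells were counted by laser cytometry (488 ex/515 em), normalized between basal and 10 uM MG-132.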
GBA mod: alters purified human glucocerebrosidase activity | Potency, µM | AID 360 | P04062 | purified enzyme, resorufin glucoside fluorescence (screen aimed at inhibitors), 20 min | 1.1% of 48,000 active; in the data active = potency below about 15 µM; inconclusive = mostly about 16 µM to 33 µM;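 also: potency is read from the fitted curve at half-maximal effect; the screen sought inhibitors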
Target sequence (P04062 whole entry, looked up): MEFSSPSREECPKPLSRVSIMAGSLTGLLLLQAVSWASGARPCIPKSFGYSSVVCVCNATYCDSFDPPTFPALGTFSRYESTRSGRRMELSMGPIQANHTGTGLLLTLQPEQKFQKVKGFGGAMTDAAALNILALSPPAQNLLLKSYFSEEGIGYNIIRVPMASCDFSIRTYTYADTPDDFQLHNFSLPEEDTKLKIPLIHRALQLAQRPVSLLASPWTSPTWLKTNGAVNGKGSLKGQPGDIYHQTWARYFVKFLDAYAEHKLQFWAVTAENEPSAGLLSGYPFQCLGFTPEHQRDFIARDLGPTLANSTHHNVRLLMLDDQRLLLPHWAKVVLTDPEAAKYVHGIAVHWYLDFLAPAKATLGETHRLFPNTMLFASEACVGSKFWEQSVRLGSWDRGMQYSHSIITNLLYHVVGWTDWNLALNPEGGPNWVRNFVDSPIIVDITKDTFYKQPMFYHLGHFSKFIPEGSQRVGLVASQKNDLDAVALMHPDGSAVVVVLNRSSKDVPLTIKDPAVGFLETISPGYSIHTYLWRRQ
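Compounds titrated against 0.2 nM normal enzyme, 30 uM resorufin beta-D-glucopyranoside substrate, citrate/phosphate buffer with taurocholate and tween-20, pH 5.9. Reaction ran 20 min at room temperature; fluorescence (Ex 548/Em 600) gave AC50.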
HBB splice mod: hemoglobin beta splicing modulation; Potency, µM (top dose mostly 46.1 µM), for the others: at the top dose activation, actives largely listed as activators; AID 925; HBB splicing reporter cell assay, activation; EGFP reporter with mutant IVS2-654 intron; response scale: normalised to 500 nM splice-correcting PNA; 0.06% of 65,000 active; also: potency is read from the fitted curve at half-maximal effect; 0% is about no effect
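Compounds were applied for 2 days to HeLa EGFP-654 cells, 500/well in Optimem with 2% FCS. The reporter's EGFP is disrupted by mis-splicing of beta-globin intron IVS2-654. Readout: summed well GFP fluorescence from 488 nm laser scanning; reference was 500 nM antisense […] 654 PNA.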
* hit, by the source's call; i = inactive; ? = inconclusive; . = no result given; ! = not confirmed by another sample; [ ] = another dose, or the depositor's remark. Unless noted, calls follow the shape of the dose curve; as a rule, active = well fitted curve in the direction sought with a large enough effect; inconclusive = small, poorly fitted or top-dose-only effect, or another doubt; inactive = no such curve, though single readings can be large; an effect the other way counts as inactive or inconclusive.

SMILES	USP2a inhib	GFP derepression	UbGFP stabilizer	GBA mod	HBB splice mod
CC(=O)OC1CC(OC(C)=O)[C@]2(C)C(CC(OC(C)=O)[C@]3(C)C2CC[C@@]2(C)C(c4ccoc4)OC(=O)C4O[C@]432)C1(C)C (some centres not stated)	37%	.	.	.	.
CN1CCN(c2ncc3nc(-c4cccs4)c(=O)n(Cc4ccc(F)cc4)c3n2)CC1	89%	4µM*	?	.	?
N[C@@H](CSC(=O)c1ccccc1)C(=O)O	.	-2%[9.22 µM]	6%[9.17 µM]	.	3%[9.22 µM]
CN(C)c1nc(-c2ccc3c(c2)OCO3)nc2ccccc12	47%	3%[9.22 µM]	5%	.	0%
COc1ccc(NC(=O)c2ccc(NS(=O)(=O)c3c(C)noc3C)cc2)cc1OC	13%	2%	2%	0.29*	0%
O=C(CSc1nnc(Cc2csc(Nc3cccc(Cl)c3)n2)o1)N1CCc2ccccc21	30%	5%	-5%	14*	.
O=C1CCCC/C1=C\Nc1ccc(Cl)cn1	-12%	0%	9%	14*	-2%
CN(C)C=C1C(=O)c2ccccc2C1=O	.	5%[20.6 µM]	.	.	.
Fc1ccccc1N1CCN(c2nc3ccccc3n3nnnc23)CC1	35%	1%	0%	13*	8%
COc1ccc(-c2ccc(-c3noc(-c4ccc(OC)c(OC)c4)n3)c(OC)n2)cc1	22%	6%	1%	>77	0%[57.5 µM]
N=c1c2c3c(sc2ncn1CCN1CCOCC1)CCCCC3	1%	-1%	-7%	?	-1%
CCSc1nnc(NC(=O)c2ccc(C)o2)s1	-2%	0%	-5%	>77	0%
CCCC[C@@H]1C[C@H]1C(NC(=O)c1cccs1)c1ccc(Cl)cc1 (some centres not stated)	.	.	.	.	2%
C/C(CCN1CCCc2nc(C)c(C)cc21)=N\O[C@@H](C)c1cn([C@H](CO)Cc2ccccc2)nn1	.	.	.	.	2%[9.22 µM]
O=C1OC(Nc2nc3ccccc3s2)c2ccccc21 (configuration not stated)	-1%	-3%	-3%	15*	.
Cc1cc(C)n(-c2ccc(C(=O)Nc3sccc3C(N)=O)cc2)n1	-7%	-2%	-2%	15*	0%[57.5 µM]
Cc1nc(N2CCc3ccccc3C2)[nH]c(=O)c1CCC(C)C	2%	-3%	-5%	5.3*	0%
CC(=O)OC[C@@H]1O[C@@H](O/N=C2/C[C@@H](O)[C@@H](O)[C@@H]3[C@@H]4C(=O)N(C(C)(C)C)C(=O)[C@H]4CC[C@@H]23)[C@H](OC(C)=O)[C@H](OC(C)=O)[C@@H]1OC(C)=O	.	.	.	.	1%[9.22 µM]
CC(=O)[C@@]1(O)Cc2c(O)c3c(c(O)c2[C@H](O[C@H]2C[C@H](N)[C@H](O)[C@H](C)O2)C1)C(=O)c1ccccc1C3=O	24%	13µM*	-11%	.	13µM*
C[C@@H](c1ccccc1)N1C(=O)[C@H]2[C@@H]3[C@H](O)[C@H](O)CC(=O)[C@H]3CC[C@H]2C1=O	.	.	.	.	2%[9.22 µM]
N#Cc1ccccc1NC(=O)c1ccccc1OCC(=O)NCc1ccco1	20%	3%	0%	>77	3%
COc1ccc2oc(=O)c(-c3nnc(NCc4ccco4)s3)cc2c1	28%	7%	-14%	9.9*	2%
CCOC(=O)c1c2c(n3ccccc13)C(=O)c1ccccc1C2=O	.	7%[9.22 µM]	-9%[9.17 µM]	.	3.2µM*
Cc1ccc(C2C3CSCC=C3C(C#N)=C(N)C2(C#N)C#N)cc1 (configuration not stated)	33%	2%	11%	12*	?
O=C(O)C1=CC(=C(c2ccc(O)c(C(=O)O)c2)c2ccc(O)c(C(=O)O)c2)C=CC1=O	20µM*!	-1%	-3%	.	-2%
Cc1cccc(S(=O)(=O)c2c(N)n(/N=C/c3ccco3)c3nc4ccccc4nc23)c1	43%	3%	4%	6.1*	3%[57.5 µM]
Nc1nc(CN2CCN(c3ccccn3)CC2)nc(Nc2ccc(Cl)cc2)n1	36%	4%	-5%	i	0%[57.5 µM]
CCOC(=O)CC1=C(C(=O)OCC)C(c2cc(OC)c(OC)cc2OC)C(C#N)=C(N)O1 (configuration not stated)	.	4%[20.6 µM]	.	.	.
O=C(Nc1nnc(C(F)(F)F)s1)c1cccnc1	-9%	3%	-1%	.	9%
